Most compounds without a hit are left out; they make up all but 4% or so of the library.
MITF TRPM1 HTS: increases MITF-driven TRPM1 promoter luciferase signal; 300,000 compounds, 0.75% hits; activation, % at 12.5 µM; SK-MEL-5 TRPM1-promoter luciferase, 24 h; % of positive control, neutral wells = 0; AID 588334;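 active = mean activation of at least 80% with every replicate also reaching 80%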;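 also: 0% = neutral control wells and 100% = parthenolide positive control wells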
MITF TRPM1 inh: MITF TRPM1 promoter inhibition in SK-MEL-5 cells; SK-MEL-5 TRPM1 promoter luciferase, 24 h; inhibition, % at 12.5 µM; 330,000 compounds, 0.83% hits; AID 488899;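 active = mean inhibition across replicates of 60% or more, whatever share of single replicates reaches that level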
Wnt act: activates Wnt/beta-catenin signaling in a reporter cell assay | activator, plate reader | activation, % at 9.35 µM | 300,000 compounds, 1.2% hits; in the data active = activation above about 30%, passing the limit was not always enough;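 also: 0% = neutral control wells and 100% = positive control wells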
esBAF inh: blocks esBAF chromatin remodeling in mouse ES cells; reporter increase, % at 12.5 µM; 350,000 compounds, 2% hits; Bmi1-luciferase knock-in reporter, 24 h; 100% = twice the neutral-well signal; AID 602393; in the data active = activation above about 40%;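 also: 0% = median of the plate's neutral control wells and 100% = double that signal; a rise in the Bmi1 reporter signal indicates esBAF inhibition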
C2C12 statin: protects C2C12 myotubes from simvastatin toxicity | ATP luminescence, 48 h; scaled: DMSO 0, geranylgeraniol control 100 | rescue of ATP level, % at 7.49 µM | 330,000 compounds, 0.78% hits | AID 602340;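 active = mean ATP rescue above about 67%, or every replicate alone reaching that limit, limit read from the data, passing the limit was not always enough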;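 also: myotubes were challenged with 10 µM simvastatin during compound exposure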
LMP1 NFkB inh: reduces LMP1-driven NF-kappaB luciferase signal; LMP1-induced NF-kappaB luciferase reporter cells, luminescence; inhibition, % at 12.5 µM; 350,000 compounds, 0.69% hits; in the data active = inhibition above about 41%;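 also: 0% = neutral control wells and 100% = reference inhibitor control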
Starred values were filed as active, the others as inactive.

For CCCOc1ccc(/C=N/NC(=O)CN2CCCCC2)cc1OCC the results were MITF TRPM1 inh 9, Wnt act 0, esBAF inh -3, C2C12 statin -4 and LMP1 NFkB inh 0.
Screening COC(=O)c1cccc(CN2C(=O)C(C)Sc3ccc(C(C)=O)cc32)c1 (stereo not given) returned Wnt act 0, esBAF inh 46* and C2C12 statin -8.
`Cc1noc(C(=O)Nc2ccc(F)c(Cl)c2)c1Cl` gave MITF TRPM1 HTS 25, MITF TRPM1 inh -23, Wnt act 7, esBAF inh 49*, C2C12 statin 8 and LMP1 NFkB inh -14.
`OC(CCCN1CCCCC1)(c1ccccc1)c1ccccc1` gave MITF TRPM1 HTS -1, MITF TRPM1 inh -1, Wnt act -1, esBAF inh -3, C2C12 statin -3 and LMP1 NFkB inh 89*.
`COc1ccc(C2CC(C)(c3ccc(OC)cc3)Nc3ccccc3N2)cc1` (stereo not given) gave MITF TRPM1 inh -1, Wnt act 49*, esBAF inh inconclusive, C2C12 statin -5 and LMP1 NFkB inh -6.
CCOC(=O)[C@]12CCC=C1N(Cc1ccc3c(c1)OCO3)C(=O)[C@H](CC(=O)NCc1cccc3ccccc13)C2 was read as Wnt act -1.
`O=C(Nc1ccccc1)c1ccc(C(=O)Nc2ccccc2)nc1` gave MITF TRPM1 HTS 55, MITF TRPM1 inh -55, Wnt act 44*, esBAF inh 22, C2C12 statin 2 and LMP1 NFkB inh -22.
Screening COc1cccc(NC(=O)N(C)C[C@H]2Oc3ncc(C#Cc4ccc(F)cc4)cc3C(=O)N([C@@H](C)CO)C[C@@H]2C)c1 returned esBAF inh -1 and C2C12 statin inconclusive.
Cn1c2ccc(F)cc2c2ncn(Cc3ccccn3)c(=O)c21 was read as MITF TRPM1 HTS 0, MITF TRPM1 inh -1, Wnt act 0 and LMP1 NFkB inh -2.
O=C(O)c1c2c(nc3ccccc13)/C(=C/c1c(F)cccc1F)CCC2 was read as MITF TRPM1 HTS -1, MITF TRPM1 inh 2, Wnt act 0, esBAF inh 12, C2C12 statin 4 and LMP1 NFkB inh -3.
For COc1ccc(Cl)cc1C(=O)Nc1ccc(Br)c(C)n1 the results were MITF TRPM1 HTS 5, MITF TRPM1 inh -3, Wnt act 20, esBAF inh 61*, C2C12 statin -31 and LMP1 NFkB inh -27.
For O=C(Nc1ccc2nc3n(c(=O)c2c1)CCCCC3)c1ccccn1 the results were MITF TRPM1 HTS 44, MITF TRPM1 inh -44, Wnt act 9, esBAF inh -24, C2C12 statin -26 and LMP1 NFkB inh -5.
`Cc1nnc(Nc2ccc(C(=O)O)cc2)[nH]c1=O` gave MITF TRPM1 HTS -11, MITF TRPM1 inh 12, Wnt act 0 and LMP1 NFkB inh -6.
`CC(NC(=O)CNC(=O)OCc1ccccc1)C(=O)N1CC(O)CC1C(=O)OCc1ccccc1` (stereo not given) gave MITF TRPM1 HTS -5, MITF TRPM1 inh 6 and LMP1 NFkB inh 65*.
For O=[N+]([O-])c1cccnc1N/N=C/c1ccccc1O the results were MITF TRPM1 HTS -1, MITF TRPM1 inh 1, Wnt act 0, esBAF inh -11, C2C12 statin -31 and LMP1 NFkB inh 12.
Screening Nc1ncnc2c(C3OC(CO)C(O)C3O)c[nH]c12 (stereo not given) returned MITF TRPM1 HTS -99, Wnt act -5 and LMP1 NFkB inh 92*.
Screening COC(=O)c1ccc(COC(=O)c2ccc(C)c(S(=O)(=O)N3CCCCC3)c2)cc1 returned MITF TRPM1 HTS 96*, MITF TRPM1 inh -88, Wnt act 9, esBAF inh 43*, C2C12 statin -5 and LMP1 NFkB inh -24.
`CCCCOc1ncnc2c1[nH]c1ccc(C)cc12` gave Wnt act 43*.
Screening CCOC(=O)N1CCN(C(=O)c2cc3c(s2)-c2c(C)cccc2OC3)CC1 returned MITF TRPM1 HTS -5, MITF TRPM1 inh -6, Wnt act 1, esBAF inh -4, C2C12 statin -10 and LMP1 NFkB inh 9.
`Oc1ccc(/C=N/NC(=S)Nc2cccnc2)cc1O` gave MITF TRPM1 HTS -3, MITF TRPM1 inh 5, Wnt act -1 and LMP1 NFkB inh 3.
`Cc1ccnc(NC(=O)c2ccc(Cl)c(S(=O)(=O)N3CCCC3)c2)c1` gave MITF TRPM1 HTS 46, MITF TRPM1 inh -46, Wnt act 11 and LMP1 NFkB inh -4.
`COc1ccc(C(=O)Nc2ccc([N+](=O)[O-])cn2)cc1OC` gave MITF TRPM1 HTS 20, MITF TRPM1 inh -17, Wnt act 0 and LMP1 NFkB inh -2.
`COc1ccc(Cl)cc1-c1cc(C(=O)NCC2CCCCC2)[nH]n1` gave Wnt act -2, esBAF inh -8 and C2C12 statin -31.
`COc1ccc(/C=N/Nc2ccc(C(=O)O)cc2)cc1Br` gave MITF TRPM1 HTS -44, MITF TRPM1 inh 42, Wnt act -6, esBAF inh -49, C2C12 statin -17 and LMP1 NFkB inh 36.
Screening COc1cccc(C(=O)CN2C3=NCCCN3c3ccccc32)c1 returned MITF TRPM1 HTS 3, MITF TRPM1 inh 0, esBAF inh -3, C2C12 statin 134* and LMP1 NFkB inh -16.
`C[C@H](CO)N1C[C@H](C)[C@H](CN(C)C(=O)Nc2ccc3c(c2)OCO3)Oc2ncc(C#Cc3ccc(C(F)(F)F)cc3)cc2C1=O` gave esBAF inh 3.
CC1=NN(c2ccccc2)C(=O)/C1=C/c1c(O)n(-c2ccc(F)cc2)[nH]c1=O was read as MITF TRPM1 HTS 14, MITF TRPM1 inh -7, Wnt act 7, esBAF inh 55*, C2C12 statin -1 and LMP1 NFkB inh -22.
COc1ccc(-c2cc(C(=O)N3CCCCCC3)no2)cc1 was read as MITF TRPM1 HTS 42, MITF TRPM1 inh -36, Wnt act -2, esBAF inh -9, C2C12 statin -26 and LMP1 NFkB inh -15.
Screening CCOc1ncccc1C(=O)OCC(=O)c1cc(C)n(Cc2ccco2)c1C returned MITF TRPM1 HTS 41, MITF TRPM1 inh -40, Wnt act 46*, esBAF inh 58*, C2C12 statin 4 and LMP1 NFkB inh -32.
CC(C)C[C@H](NC(=O)c1nc[nH]c1C(=O)N[C@@H](CC(C)C)C(=O)OCc1ccccc1)C(=O)OCc1ccccc1 was read as MITF TRPM1 HTS -15, MITF TRPM1 inh 16, Wnt act -19, esBAF inh -4, C2C12 statin 8 and LMP1 NFkB inh -7.

From PubChem BioAssay
